Measured values from the supplement of paper PMC9023506.
Counter-ions that a name gives are not always drawn.

Tested on: Danio rerio larvae (5 dpf)
Assay: activity during period 15 (no stimuli), difference vs DMSO (percentage points (treated minus DMSO)); higher = more of the behaviour than the DMSO vehicle control
Conditions: 10 µM; exposure time: 3 h pre-incubation + 3 h imaging
Method: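 5-dpf wild-type zebrafish larvae were imaged in 96-well plates. They were treated with 190 Tocris FDA-approved drugs at 10 µM (1 µl/ml DMSO) for 3 h before and 3 h during imaging at 28.5 °C, 48 larvae per drug. Automated image analysis gave % time moving and optomotor responses. Values are drug group mean minus DMSO vehicle mean (n=844), in percentage points, for 10 behaviours.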

Row | Structure (SMILES) | activity during period 15
1 | C=CCN1C[C@H](C(=O)N(CCCN(C)C)C(=O)NCC)C[C@@H]2c3cccc4[nH]cc(c34)C[C@H]21 [Cabergoline] | -8.5
2 | CC[C@@H](C(N)=O)N1CCCC1=O [Levetiracetam] | 4.21
3 | Cc1cccc([C@H](C)c2c[nH]cn2)c1C [Dexmedetomidine hydrochloride] | -35.2
4 | CC(O)(CS(=O)(=O)c1ccc(F)cc1)C(=O)Nc1ccc(C#N)c(C(F)(F)F)c1 (configuration not stated) [Bicalutamide] | 5.81
5 | COc1cc2c(cc1OC)C1CC(=O)C(CC(C)C)CN1CC2 (configuration not stated) [Tetrabenazine] | 3.06
6 | COc1ccc(C(CN(C)C)C2(O)CCCCC2)cc1 (configuration not stated) [Venlafaxine hydrochloride] | -20.4
7 | CC(C)C[C@H]1C(=O)N2CCC[C@H]2[C@]2(O)O[C@](NC(=O)[C@@H]3C=C4c5cccc6[nH]c(Br)c(c56)C[C@H]4N(C)C3)(C(C)C)C(=O)N12 [Bromocriptine mesylate] | 3.6
8 | CN1C[C@H](C(=O)N[C@]2(C)O[C@@]3(O)[C@@H]4CCCN4C(=O)[C@H](Cc4ccccc4)N3C2=O)C[C@@H]2c3cccc4[nH]cc(c34)C[C@H]21 [Dihydroergotamine mesylate] | 1.37
9 | CCN(C)C(=O)Oc1cccc([C@H](C)N(C)C)c1 [Rivastigmine tartrate] | -7.13
10 | O=c1[nH]c2ccccc2n1C1CCN(CCCC(c2ccc(F)cc2)c2ccc(F)cc2)CC1 [Pimozide] | -8.89
11 | N[C@@H]1C[C@H]1c1ccccc1 [Tranylcypromine hydrochloride] | -10.3
12 | C=C1C[C@@H]2[C@H](CC[C@]3(C)C(=O)CC[C@@H]23)[C@@]2(C)C=CC(=O)C=C12 [Exemestane] | -15.7
